The structures appear in SMILES notation. Activity calls are given as the source filed them. Cut-off read from the data, not from the text of the source: active = IC50 below about 9 µM; inactive = the rest.

The assay deals with Ba/F3 Cytotoxicity. In words: JAK2V617F project follow-up: kinase, reporter, cytotoxicity – HEL and Ba/F3 cells, late-stage follow-up (AID 2165). Conditions: JAK2V617F panel: kinase, IRF1 reporter.
For `CC(C)[C@@H](CO)Nc1nc(Nc2cccc(Cl)c2)c2ncn(C(C)C)c2n1`, the IC50 was 950 nM (active).
As for `N#CC(C#N)=Cc1cc(O)c(O)c(I)c1`, the IC50 was 8990 nM (active).
The same measure for `N#CC(C#N)=Cc1ccc(O)c(O)c1`: 2560 nM (active).

Broadly, the IC50 is the point on the concentration scale where inhibition reaches its midpoint.

The record behind these values is PubChem BioAssay AID2165 (The Scripps Research Institute Molecular Screening Center, 2009).
